# In PubChem BioAssay (NCATS):
# Results filed as inconclusive are left out. Where a call stands in place of a potency, no number is given. Active and inactive are the calls of the source. Calls follow the shape of the full dose curve.
# Molecular target: Nucleoprotein (Lymphocytic choriomeningitis virus (strain Armstrong)) (UniProt P09992)
# Experiment: qHTS for Inhibitors of the Functional Ribonucleoprotein Complex (vRNP) of Lymphocytic Choriomeningitis Arenaviruses (LCMV): LCMV Primary Screen - GLuc reporter signal (AID 1347086); also: nearly all actives have a fitted effect of over 70% in size
# Conditions: LCMV minigenome vRNP cell assay, Gaussia luciferase reporter; series mostly up to 57.5 µM
# Potency is read from the fitted curve at half-maximal effect.
# Chain of Nucleoprotein (Lymphocytic choriomeningitis virus (strain Armstrong)) (P09992 whole entry, looked up): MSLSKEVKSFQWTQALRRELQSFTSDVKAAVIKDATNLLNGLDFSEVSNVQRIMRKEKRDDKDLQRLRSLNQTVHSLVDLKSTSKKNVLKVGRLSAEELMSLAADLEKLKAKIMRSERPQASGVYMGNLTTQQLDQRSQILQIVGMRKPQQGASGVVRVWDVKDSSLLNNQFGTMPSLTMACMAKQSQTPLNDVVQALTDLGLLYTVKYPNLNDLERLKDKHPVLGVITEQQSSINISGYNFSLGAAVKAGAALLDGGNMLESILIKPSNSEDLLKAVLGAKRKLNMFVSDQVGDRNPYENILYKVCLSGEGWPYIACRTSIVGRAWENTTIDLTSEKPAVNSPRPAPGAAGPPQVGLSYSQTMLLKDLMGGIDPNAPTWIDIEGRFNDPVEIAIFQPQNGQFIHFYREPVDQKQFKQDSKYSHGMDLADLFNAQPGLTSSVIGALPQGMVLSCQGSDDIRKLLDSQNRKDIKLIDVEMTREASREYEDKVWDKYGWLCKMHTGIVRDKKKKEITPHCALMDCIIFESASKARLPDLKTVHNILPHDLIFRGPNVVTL
row,SMILES,Potency
1,C#CCN[C@H](C)Cc1ccccc1,inactive
2,NCC(O)c1cc(O)c(O)cc1F (stereo unspecified),inactive
3,NCCc1c[nH]c2ccc(C(N)=O)cc12,inactive
4,C[C@@H]1O[C@@H](O[C@H]2C[C@@H](O)[C@]3(CO)[C@@H]4C(CC[C@]3(O)C2)[C@@]2(O)CC[C@H]([C@@H]3COC(=O)C3)[C@@]2(C)C[C@H]4O)[C@H](O)[C@H](O)[C@H]1O (stereo partly specified),2000 nM (active)
5,CC(N)Cc1c[nH]c2ccc(O)cc12 (stereo unspecified),inactive
6,NNC(=O)c1ccc(O)cc1,inactive
7,C=CCN1CCC23c4c5ccc(O)c4O[C@H]2C(=O)CC[C@@]3(O)C1C5 (stereo partly specified),inactive
8,NC(=O)COc1c(F)cc(SCCNS(=O)(=O)c2ccccc2)cc1F,inactive
9,CNc1ccc2oc(C[C@H]3O[C@@]4(CC[C@H]3C)O[C@H]([C@H](C)C(=O)c3ccc[nH]3)[C@H](C)C[C@H]4C)nc2c1C(=O)O,inactive
10,NNC(N)=O,inactive
11,Oc1ccc2c3c1O[C@H]1c4[nH]c5ccccc5c4C[C@@]4(O)C(C2)N(CC2CC2)CCC314 (stereo partly specified),inactive
12,NC(CCCCCP(=O)(O)O)C(=O)O (stereo unspecified),inactive
13,CCCN1CC[C@@H]2c3cc(O)ccc3CC[C@@H]21,inactive
14,OC1CCCCC1N1CCC(c2ccccc2)CC1 (stereo unspecified),inactive
15,COC(=O)N1CCN(C(=O)Cc2ccc(Cl)c(Cl)c2)C(CN2CCCC2)C1 (stereo unspecified),inactive
16,Cc1[nH]c2ccc(O)cc2c1CCN,inactive
17,NC(=O)c1ccc(OCC(O)CN2CC=C(c3ccc(F)cc3)CC2)cc1 (stereo unspecified),inactive
18,CCCN(CCC)[C@H]1CCc2c(F)ccc(O)c2C1,inactive

row,SMILES,Potency
1,Cc1o[nH]c(=O)c1CC(N)C(=O)O (stereo unspecified),inactive
2,CN(C(=O)Cc1ccc(Cl)c(Cl)c1)C(CN1CCCC1)c1cccc(OCC(=O)O)c1 (stereo unspecified),inactive
3,Cc1cc([C@@H]2CCCN2C)on1,inactive
4,C[N+]1(C)CCc2cc3c(cc2[C@H]1[C@@H]1OC(=O)c2c1ccc1c2OCO1)OCO3,inactive
5,CCCN(CCC)C1Cc2cc(OC)c(OC)cc2C1,inactive
6,CCOC(=O)c1ncn2c1[C@@H]1CCCN1C(=O)c1cc(OC)ccc1-2,inactive
7,CCCN(CCC)CCc1ccc(O)c(O)c1,inactive
8,CC(N)c1cccc(Cl)c1Cl (stereo unspecified),inactive
9,N[C@@]1(C(=O)O)CC[C@@H](C(=O)O)C1,inactive
10,CC12NC(Cc3ccccc31)c1ccccc12 (stereo unspecified),inactive
11,c1ccc2c(N3CCNCC3)cccc2c1,inactive
12,C[N+]1(C)CCOC(O)(c2ccc(-c3ccc(C4(O)C[N+](C)(C)CCO4)cc3)cc2)C1 (stereo unspecified),inactive
13,N=C(N)c1ccc(CS(=O)(=O)F)cc1,inactive
14,CC(N)Cc1c[nH]c2ccc(OCc3cccs3)cc12 (stereo unspecified),inactive
15,O=C1CC[C@@]2(O)C3Cc4ccc(O)c5c4C2(CCN3CC2CC2)[C@H]1O5 (stereo partly specified),inactive
16,CCN1C[C@@]2(COC)C3[C@@H](OC)C4[C@@H]1C3([C@@H]1C[C@]3(O)[C@H](OC(=O)c5ccccc5)[C@@H]1[C@]4(OC(C)=O)[C@@H](O)[C@@H]3OC)[C@H](OC)C[C@H]2O,inactive
17,CCNC(=O)[C@H]1O[C@@H](n2cnc3c(N)ncnc32)[C@H](O)[C@@H]1O,inactive
18,CO[C@H]1CC=C2CCN3CCC4=C(CC(=O)OC4)[C@]23C1,inactive
